Assay outcomes from PubChem BioAssay.
p53 mut binder – binds human mutant p53 on microarray; small molecule microarray binding, anti-GST fluorescence; calls only; hit rate 0.4% among 17,000;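 active = compounds whose four printed spots each glow above background more than chance allows, each with a p-value under 7%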
p53 PUMA act – restores mutant p53 pathway signaling in SW480 cells | hit rate 1.5% among 28,000 | SW480 PUMA-promoter luciferase, p53 mutant reactivation | activation, % at 9.98 µM | AID 624151; in the data active = activation above about 52%
STAT3 binder – STAT3 (human) binding; calls only; P40763; Small molecule microarray, His-STAT3 binding, anti-His fluorescence; hit rate 0.2% among 17,000; AID 624138;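 active = compounds whose four printed spots each show fluorescence over background unusually high for their array block, chance value under 7%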
Myc binder – binds human c-Myc on microarray | small molecule microarray, His-c-Myc binding, anti-His fluorescence | P01106 | hit rate 1.5% among 17,000 | calls only | AID 624141;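 active = spot fluorescence over background with P-value below 7% in all four replicate spots, showing protein binding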;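 also: score is binary with 100 for all four spots passing and 0 otherwise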
NFkB binder – binds human NF-kappa-B p105 on microarray | P19838 | Small molecule microarray, anti-His fluorescence binding | calls only | hit rate 1.3% among 17,000 | AID 624139;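 active = spot fluorescence over background significantly raised, with a chance value under 7% in all four replicate spots of the compound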;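 also: probe protein is his-tagged human p50 processed subunit at 1 µg/ml; raw spot fluorescence signals with no normalization applied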
The depositor's hits bear a star; i = inactive; . = no result shown; + = active, no number. Only some compounds are listed: those with a hit (about 2.6% of all), similar ones and a draw of the others.

SMILES	p53 mut binder	p53 PUMA act	STAT3 binder	Myc binder	NFkB binder
O=c1c2ccccc2ncn1CCCOc1ccccc1[N+](=O)[O-]	.	92*	.	.	.
C[C@H](CO)N1C[C@H](C)[C@@H](CN(C)S(=O)(=O)c2ccc(F)cc2)OCCCC[C@H](C)Oc2ccc(NC(=O)Nc3ccc(C(F)(F)F)cc3)cc2C1=O	i	.	i	i	+
OC(c1ccccc1)c1nc2ccccc2n1CCOc1ccccc1 (configuration not stated)	.	2	.	.	.
C#Cc1ccc([C@@H]2C=C(C(=O)Nc3ccccc3)O[C@H](OCc3ccc(CO)cc3)C2)cc1	i	.	i	i	i
Cc1cc(=O)[nH]c(SCCOc2cccc(Oc3ccccc3)c2)n1	.	-11	.	.	.
COc1ccc(-c2nc3ccccc3o2)cc1NC(=O)COc1ccc(C(C)C)cc1	i	42	i	i	i
CSc1cccc(NC(=O)CSc2nnc(-c3cccc(C)c3)o2)c1	.	103*	.	.	.
CCc1ccc(OCC(=O)Nc2ccc(-c3nc4ccccc4s3)c(O)c2)cc1	.	123*	.	.	.
COC(=O)c1ccc(NC(=O)CN(c2ccc(I)cc2)S(C)(=O)=O)cc1	.	-2	.	.	.
COc1ccc(-c2nc3ccccc3s2)cc1NC(=O)COc1ccccc1[N+](=O)[O-]	.	28	.	.	.
Cc1cc(C)c(C)c(OCC(=O)Nc2ccccc2C(N)=O)c1	.	53*	.	.	.
COc1ccccc1NC(=O)COc1ccc(Cl)cc1CO	i	63*	i	i	i
COc1ccc(-c2oc3cc(O[C@@H]4O[C@@H](C)[C@H](O)[C@@H](O)[C@H]4O)cc(O)c3c(=O)c2O[C@@H]2O[C@H](CO)[C@@H](O)[C@H](O)[C@H]2O)cc1	i	2	i	i	i
CCOC(=O)c1ccc(COc2ccc(-c3cnc4ccccc4n3)cc2)o1	i	130*	i	i	i
Cc1ccn2cc(-c3cccc(NS(=O)(=O)c4cc([N+](=O)[O-])ccc4C)c3)nc2c1	.	111*	.	.	.
C[C@H](CO)N1C[C@H](C)[C@H](CN(C)C(=O)Nc2cccc3ccccc23)Oc2ccc(NS(=O)(=O)c3cccs3)cc2CC1=O	i	-12	i	i	i
CC(C)(C)NC(=O)C(OC(=O)c1ccccc1)c1cccs1 (configuration not stated)	i	.	i	i	i
C[C@H](CO)N1C[C@H](C)[C@H](CN(C)Cc2ccccc2)OCCCC[C@H](C)Oc2ccc(NS(=O)(=O)c3ccccc3)cc2C1=O	+	1	i	i	i
N#Cc1ccccc1OCCCCSc1ncccn1	.	102*	.	.	.
C[C@@H]1C=C(C(=O)Nc2ccccc2)O[C@H](OCCCCO)C1	i	.	i	i	i
CS(=O)(=O)N(CC(=O)O)c1ccc(C23CC4CC(CC(C4)C2)C3)cc1	i	3	i	+	i
Cc1cc(OCC(=O)Nc2ccccc2CO)cc(C)c1Br	.	18	.	.	.
COc1ccc(-c2nc3ccccc3s2)cc1NC(=O)COc1ccc(C(C)C)cc1	.	48	.	.	.
